Among all 3,200 compounds or so, about 300 (9.4%) showed activity. Only a selection was taken, and actives are over-represented in it overall.
System: A673/TR/shEF
Assay: cell viability (LOESS-normalised, relative to median of negative controls) (log2 ratio); higher = more viable cells (less compound effect), active = hit call of the paper (over 3 MAD below the median)
Details: treatment time: 72 h
How it was run: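 Viability of A673/TR/shEF Ewing sarcoma cells was determined by CellTiter-Glo luminescence. The cells, at 1,500 per well in 384-well plates, were grown with or without doxycycline from 24 h before compound addition to switch on EWS-FLI1 shRNA knockdown, then exposed for three days to library compounds at two or more concentrations or to DMSO controls. Signals were LOESS-corrected plate by plate, normalised to the negative-control median and log2-transformed.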

[1] = 0.103 µM, library screen: screen3, EWS-FLI1 expression: high (no doxycycline)
[2] = 0.103 µM, library screen: screen3, EWS-FLI1 expression: low (doxycycline-induced shRNA knockdown)
[3] = 0.308 µM, library screen: screen3, EWS-FLI1 expression: high (no doxycycline)
[4] = 0.308 µM, library screen: screen3, EWS-FLI1 expression: low (doxycycline-induced shRNA knockdown)
[5] = 0.926 µM, library screen: screen3, EWS-FLI1 expression: high (no doxycycline)
[6] = 0.926 µM, library screen: screen3, EWS-FLI1 expression: low (doxycycline-induced shRNA knockdown)
[7] = 2.8 µM, library screen: screen3, EWS-FLI1 expression: high (no doxycycline)
[8] = 2.8 µM, library screen: screen3, EWS-FLI1 expression: low (doxycycline-induced shRNA knockdown)
[9] = 8.3 µM, library screen: screen3, EWS-FLI1 expression: high (no doxycycline)
[10] = 8.3 µM, library screen: screen3, EWS-FLI1 expression: low (doxycycline-induced shRNA knockdown)
[11] = 25 µM, library screen: screen3, EWS-FLI1 expression: high (no doxycycline)
[12] = 25 µM, library screen: screen3, EWS-FLI1 expression: low (doxycycline-induced shRNA knockdown)
[13] = 0.25 µM, library screen: screen1, EWS-FLI1 expression: high (no doxycycline)
[14] = 0.25 µM, library screen: screen1, EWS-FLI1 expression: low (doxycycline-induced shRNA knockdown)
[15] = 2.5 µM, library screen: screen1, EWS-FLI1 expression: high (no doxycycline)
[16] = 2.5 µM, library screen: screen1, EWS-FLI1 expression: low (doxycycline-induced shRNA knockdown)
[17] = 0.25 µM, library screen: screen2, EWS-FLI1 expression: high (no doxycycline)
[18] = 0.25 µM, library screen: screen2, EWS-FLI1 expression: low (doxycycline-induced shRNA knockdown)
[19] = 2.5 µM, library screen: screen2, EWS-FLI1 expression: high (no doxycycline)
[20] = 2.5 µM, library screen: screen2, EWS-FLI1 expression: low (doxycycline-induced shRNA knockdown)
[21] = 0.025 µM, library screen: screen1, EWS-FLI1 expression: high (no doxycycline)
[22] = 0.025 µM, library screen: screen1, EWS-FLI1 expression: low (doxycycline-induced shRNA knockdown)
[23] = 25 µM, library screen: screen1, EWS-FLI1 expression: high (no doxycycline)
[24] = 25 µM, library screen: screen1, EWS-FLI1 expression: low (doxycycline-induced shRNA knockdown)

Measured: cell viability (log2)

FC(F)(F)c1ccc(/C=C/c2nc(COc3ccc(CCCCn4ccnn4)cc3)co2)cc1
inactive: [2] -0.0943
active: [1] -0.325 | [3] -0.568 | [4] -0.12 | [5] -0.774 | [6] -0.153 | [7] -1.45 | [8] -0.118 | [9] -1.63 | [10] -0.193 | [11] -1.47 | [12] -0.184

CC(=O)OC1CC[C@@]2(C)C(CC[C@H]3[C@@H]4CC=C(C(C)=O)[C@@]4(C)C(=O)C[C@@H]32)C1 (stereo partly drawn)
inactive: [13] 0.0289 | [14] 0.0314 | [15] 0.141 | [16] 0.0915

COC(=O)C[C@H]1C(C)(C)[C@H](O)[C@@H]2CC3=C4CC(O)O[C@@H](c5ccoc5)[C@]4(C)CCC3[C@@]1(C)C2=O (stereo partly drawn)
inactive: [13] 0.0798 | [14] 0.183 | [15] 0.141 | [16] 0.127

C[C@H](NCCc1ccc(O)cc1)[C@H](O)c1ccc(O)cc1
inactive: [1] -0.0282 | [2] 0.0403 | [13] 0.119 | [14] 0.0926 | [17] 0.11 | [18] 0.0788 | [3] 0.0762 | [4] 0.0395 | [5] 0.0419 | [6] 0.0833 | [15] 0.157 | [16] 0.125 | [19] 0.0729 | [20] -0.0642 | [7] 0.0463 | [8] 0.0441 | [9] 0.098 | [10] 0.0382 | [11] 0.0513 | [12] 0.0444

COc1ccc(CCNCC(O)c2ccc(O)cc2)cc1OC (stereo not drawn)
active: [19] -0.721 | [20] -0.108
inactive: [17] 0.167 | [18] -0.0395

COc1ccc(CCN(C)CCc2ccc(OC)c(OC)c2)cc1OC
inactive: [17] 0.187 | [18] 0.0366 | [19] 0.198 | [20] 0.0294

CC1(C)C(=O)C=C[C@]2(C)[C@H]3CC[C@@]4(C)[C@H](c5ccoc5)OC(=O)[C@H]5O[C@]54[C@]3(C)C=C[C@@H]12
inactive: [13] 0.0993 | [14] 0.0207 | [15] 0.1 | [16] 0.161

CC(=O)O[C@H]1C[C@@H](OC(C)=O)C(C)(C)C2C[C@@H](OC(C)=O)[C@@]3(C)C4=CC(=O)OC(=O)[C@]4(C)CCC3[C@]21C (stereo partly drawn)
inactive: [13] 0.0349 | [14] 0.118 | [15] 0.174 | [16] 0.189

CC1(C)C(=O)[C@@H]2C[C@@]3(O)C4=CC(=O)O[C@@H](c5ccoc5)[C@]4(C)CCC3C(C)(C2=O)[C@H]1CC(=O)O (stereo partly drawn)
inactive: [13] 0.0688 | [14] 0.13 | [15] 0.086 | [16] 0.0264

O=C(O)c1ccc(OC2CSC2)cc1
inactive: [13] -0.0489 | [14] 0.0317 | [15] 0.0805 | [16] 0.0727

CC(C)N1C(=O)/C(=C/c2ccc(N(C)C)cc2)SC1=S
inactive: [13] 0.23 | [14] 0.276 | [15] 0.232 | [16] 0.349

O=C1Nc2ccc(I)cc2/C1=C/c1cc(Br)c(O)c(Br)c1
inactive: [21] 0.115 | [22] -0.011 | [13] 0.134 | [14] -0.0458 | [17] 0.275 | [18] 0.0983 | [15] 0.0489 | [16] 0.0445 | [19] 0.0633 | [20] 0.123 | [23] -0.0847 | [24] 0.107

CN(C)c1ccc(/C=C2\C(=O)Nc3ccccc32)cc1
inactive: [21] 0.182 | [22] 0.00152 | [13] 0.171 | [14] 0.0583 | [16] 0.0499 | [24] 0.195
active: [17] -1.84 | [18] -0.565 | [15] -0.163 | [19] -2.61 | [20] -0.918 | [23] -0.158

O=C(O)CN(CC(=O)O)Cc1cc2c(cc1O)Oc1cc(O)c(CN(CC(=O)O)CC(=O)O)cc1C21OC(=O)c2ccccc21
inactive: [13] 0.133 | [14] 0.0463 | [15] 0.15 | [16] 0.0168

COc1ccc(NC(=O)/C(=C/c2cccnc2)NC(=O)c2cccs2)cc1
inactive: [13] 0.123 | [14] 0.163 | [15] 0.1 | [16] 0.101

Brc1ccc(CN2CCN(Cc3ccco3)CC2)cc1
inactive: [13] 0.0694 | [14] 0.0304 | [15] 0.0829 | [16] -0.00775

CC1=C(C(=O)OC2CCCC2)C(c2coc3ccc(Cl)cc3c2=O)C2=C(CCCC2=O)N1 (stereo not drawn)
inactive: [13] 0.123 | [14] 0.0763 | [15] 0.136 | [16] -0.0126

CC(C)c1c(O)ccc2c1CC[C@H]1C(C)(C)CCC[C@]21C
inactive: [13] 0.0946 | [14] 0.115 | [15] 0.166 | [16] 0.269

CCN(CC)C(=S)SSC(=S)N(CC)CC
inactive: [1] 0.0335 | [2] 0.117 | [17] 0.112 | [18] 0.121 | [3] -0.158 | [4] 0.0728
active: [13] -1.42 | [14] -0.538 | [5] -4.24 | [6] -2.11 | [15] -2.82 | [16] -1.78 | [19] -4.17 | [20] -0.213 | [7] -4.24 | [8] -4.26 | [9] -4.26 | [10] -4.27 | [11] -4.26 | [12] -4.25

Cc1cc(Cl)ccc1OCC(O)CN1CCN(C)CC1 (stereo not drawn)
inactive: [13] 0.0377 | [14] 0.029 | [15] 0.0948 | [16] 0.184

N[C@@H](C=O)[C@@H](O)[C@H](O)[C@H](O)CO
inactive: [13] 0.0986 | [14] 0.0199 | [15] 0.192 | [16] 0.145

CN(C)CC/C=C1\c2ccccc2COc2ccccc21
inactive: [13] 0.126 | [14] 0.129 | [17] 0.0848 | [18] 0.0467 | [15] 0.131 | [16] 0.118 | [19] 0.142 | [20] 0.121

CN(C)CCC=C1c2ccccc2CCc2ccccc21
inactive: [13] 0.0816 | [14] 0.086 | [18] 0.138 | [15] 0.144 | [16] 0.0763 | [19] 0.0454 | [20] 0.0908
active: [17] -0.148

CN(C)CCC=C1c2ccccc2C=Cc2ccccc21
inactive: [13] 0.131 | [14] 0.0615 | [17] 0.206 | [18] 0.141 | [15] 0.117 | [16] 0.104 | [19] 0.126 | [20] 0.0683

COc1c(C2COc3cc4c(cc3C2=O)CC(O)C(C)(C)O4)ccc2c1CCC(C)(C)O2 (stereo not drawn)
inactive: [13] 0.0719 | [14] 0.0278 | [15] 0.0883 | [16] 0.0229

CNC(=O)CN(CCN(CCN(CC(=O)[O-])CC(=O)NC)CC(=O)[O-])CC(=O)[O-].O.[Gd+3]
inactive: [1] 0.106 | [2] -0.0293 | [3] 0.00861 | [4] 0.114 | [5] 0.0946 | [6] 0.0839 | [7] 0.127 | [8] 0.127 | [9] 0.0841 | [10] 0.116 | [11] 0.0924 | [12] 0.134

C=C1[C@@H]([C@@]2(C)C=CC(=O)C(C)(C)[C@@H]2CC(=O)OC)CC[C@@]2(C)C(c3ccoc3)OC(=O)[C@H]3O[C@]132 (stereo partly drawn)
inactive: [13] 0.109 | [14] 0.0181 | [15] 0.0641 | [16] 0.0727

CC(=O)O[C@@H]1CC2C(C)(C)[C@H](O)C[C@H](O)[C@]2(C)C2CC[C@@]3(C)[C@H](c4ccoc4)OC(=O)[C@H]4O[C@]43[C@@]21C (stereo partly drawn)
inactive: [13] 0.0571 | [14] 0.106 | [15] 0.13 | [16] 0.11

O[C@H]1[C@H]2c3cc4c(cc3CN3CCC(=C[C@@H]1O)[C@H]23)OCO4
inactive: [13] 0.0121 | [14] 0.0722 | [15] 0.0564 | [16] -0.019

CO[C@H]1C=C[C@@]23c4cc5c(cc4CN(C[C@@H]2O)[C@H]3C1)OCO5
inactive: [13] 0.0568 | [14] 0.0269
active: [15] -0.415 | [16] -0.623

CSc1ccc(CN2CCN(Cc3ccco3)CC2)cc1
inactive: [13] 0.0257 | [14] 0.0474 | [15] 0.00049 | [16] 0.109

CC(C)n1cnc2c(NCc3ccccc3)nc(NCCO)nc21
inactive: [21] 0.171 | [22] -0.0915 | [13] 0.129 | [14] -0.0331 | [17] 0.226 | [18] 0.0704 | [15] -0.011 | [16] 0.0676 | [19] 0.247 | [20] 0.0622 | [23] -0.0635 | [24] 0.0737

CC[C@H](CO)Nc1nc(NCc2ccccc2)c2ncn(C(C)C)c2n1
active: [19] -0.591 | [20] -0.646
inactive: [21] 0.0954 | [22] 0.0682 | [1] 0.0283 | [2] -0.038 | [13] 0.0519 | [14] 0.0253 | [17] 0.213 | [18] 0.0581 | [3] 0.0653 | [4] 0.0646 | [5] -0.0162 | [6] 0.042 | [15] 0.0221 | [16] 0.0445 | [7] 0.0824 | [8] -0.0161 | [9] 0.118 | [10] 0.0527 | [23] -0.0359 | [24] 0.0272 | [11] 0.0337 | [12] 0.0206

Cn1cnc2c(NCc3ccccc3)nc(NCCO)nc21
inactive: [21] 0.0452 | [22] 0.063 | [13] 0.0867 | [14] 0.0323 | [17] 0.272 | [18] 0.106 | [15] 0.0349 | [16] 0.0403 | [19] 0.208 | [20] 0.113 | [23] 0.00929 | [24] 0.0531

— the supplement of paper PMC6089552
